According to PubChem BioAssay (EPA / NIEHS):
Values joined by “and” are separate entries in the source; they are usually repeats but may differ in a detail not shown here. Identical values can stand only once. More than one record can exist for a structure, and the calls need not agree. Active and inactive are the calls of the source. The calls were made as follows: active = hit-call score of the fitted dose curve at least 0.9, where 1 is the maximum; inactive = score below 0.9.

How the values were obtained:
[1] = read-out: Transforming growth factor beta 1 (TGFb1), TGFB1 (gene 7040); test: BSK_KF3CT_TGFb1: BioMAP Diversity Plus: KF3CT Assay for Transforming growth factor beta 1 (TGFb1) Biomarker Activity (AID 2283072); conditions: primary human keratinocytes with fibroblasts; actives raise or lower the signal
Method in brief: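 Read-out: ELISA for TGF-b1 in keratinocyte/foreskin fibroblast human skin co-culture, 24 h after dosing; bidirectional curve fit vs DMSO baseline; gain or loss of signal scored.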

[2] = read-out: C-C motif chemokine 2 (Homo sapiens) (UniProt P13500); test: BSK_KF3CT_MCP1: BioMAP Diversity Plus: KF3CT Assay for Monocyte Chemoattractant Protein 1 (MCP1/CCL2) Biomarker Activity (AID 2283073); conditions: primary human keratinocytes with fibroblasts; actives raise or lower the signal
Method in brief: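 Human keratinocyte plus foreskin fibroblast primary co-culture exposed to chemical for 24 h. MCP-1 levels measured by ELISA. Bidirectional curve fitting relative to DMSO negative control as baseline.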

[3] = read-out: Matrix Metallopeptidase 9 (MMP9), MMP9 (gene 4318); test: BSK_KF3CT_MMP9: BioMAP Diversity Plus: KF3CT Assay for Matrix Metallopeptidase 9 (MMP9) Biomarker Activity (AID 2283074); conditions: primary human keratinocytes with fibroblasts; actives raise or lower the signal;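 as to AC50: MMP9 protein level quantified by ELISA in the co-culture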
Method in brief: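 ELISA read-out of MMP-9 at 24 h post-dosing in a co-culture of human skin keratinocytes and foreskin fibroblasts. Gain or loss of signal was fitted in both directions against DMSO.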

[4] = read-out: urokinase plasminogen activator (uPA), PLAU (gene 5328); test: BSK_KF3CT_uPA: BioMAP Diversity Plus: KF3CT Assay for urokinase plasminogen activator (uPA) Biomarker Activity (AID 2283075); conditions: primary human keratinocytes with fibroblasts; actives raise or lower the signal
Method in brief: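 Skin co-culture (keratinocytes + foreskin fibroblasts), human primary; 24 h post-dose; uPA by ELISA; gain/loss fit vs DMSO baseline.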

CD40, CD40 (gene 958) = test: BSK_LPS_CD40: BioMAP Diversity Plus: LPS Assay for CD40 Biomarker Activity (AID 2283076); conditions: primary human HUVEC with PBMC; actives raise or lower the signal
Method in brief: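 Primary human umbilical vein endothelial cells co-cultured with peripheral blood mononuclear cells, LPS-stimulated, were dosed with chemical and read 24 h later. CD40 levels were measured by ELISA and fitted bidirectionally against DMSO as negative control and baseline.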

[5] = read-out: E-selectin (Homo sapiens) (UniProt P16581); test: BSK_LPS_Eselectin: BioMAP Diversity Plus: LPS Assay for Eselectin Biomarker Activity (AID 2283077); conditions: primary human HUVEC with PBMC; actives raise or lower the signal
Method in brief: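 Human umbilical vein endothelial cells co-cultured with peripheral blood mononuclear cells under LPS stimulation; E-selectin measured by ELISA 24 h after chemical dosing. Activity fitted bidirectionally against DMSO as negative control and baseline.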

[6] = read-out: Interleukin-8 (IL8), CXCL8 (gene 3576); test: BSK_LPS_IL8: BioMAP Diversity Plus: LPS Assay for Interleukin-8 (IL8) Biomarker Activity (AID 2283078); conditions: primary human HUVEC with PBMC; actives raise or lower the signal
Method in brief: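 Human umbilical vein endothelial cells co-cultured with PBMC were stimulated with LPS; IL-8 levels were measured by ELISA 24 h after chemical dosing. Activity was fitted bidirectionally against DMSO as negative control and baseline.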

[7] = read-out: Monocyte Chemoattractant Protein-1 (MCP1), CCL2 (gene 6347); test: BSK_LPS_MCP1: BioMAP Diversity Plus: LPS Assay for Monocyte Chemoattractant Protein-1 (MCP1) Biomarker Activity (AID 2283081); conditions: primary human HUVEC with PBMC; actives raise or lower the signal;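 as to AC50: co-culture stimulated with LPS; secreted MCP-1 protein quantified by ELISA in culture supernatant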
Method in brief: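 HUVEC plus PBMC co-culture (human primary cells, LPS system) exposed to test chemical for 24 h; MCP-1 measured by ELISA. Bidirectional curve fitting against DMSO baseline; parallel SRB total-protein staining flags overt cytotoxicity.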

[8] = BSK_LPS_SRB: Viability Assessment in the BioMAP Diversity Plus: LPS Assay (AID 2283079); conditions: primary human HUVEC with PBMC;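 also: total protein by sulforhodamine B absorbance as a cytotoxicity measure; measured one day after compound addition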
Method in brief: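 Human umbilical vein endothelial cells co-cultured with PBMC (LPS system) were dosed for 24 h. Total protein was stained with 0.1% sulforhodamine B after 10% TCA fixation, read at 560 nm, and fitted bidirectionally against DMSO baseline.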

[9] = read-out: Interleukin-1 alpha (IL1a), IL1A (gene 3552); test: BSK_LPS_IL1a: BioMAP Diversity Plus: LPS Assay for Interleukin-1 alpha (IL1a) Biomarker Activity (AID 2283080); conditions: primary human HUVEC with PBMC; actives raise or lower the signal
Method in brief: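 Human umbilical vein endothelial cells co-cultured with peripheral blood mononuclear cells were LPS-stimulated and exposed to test chemicals for 24 h. IL-1 alpha was quantified by ELISA, with bidirectional curve fitting against DMSO as the negative control and baseline.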

Measured: AC50

Sequence of E-selectin (Homo sapiens) (P16581 whole entry, looked up): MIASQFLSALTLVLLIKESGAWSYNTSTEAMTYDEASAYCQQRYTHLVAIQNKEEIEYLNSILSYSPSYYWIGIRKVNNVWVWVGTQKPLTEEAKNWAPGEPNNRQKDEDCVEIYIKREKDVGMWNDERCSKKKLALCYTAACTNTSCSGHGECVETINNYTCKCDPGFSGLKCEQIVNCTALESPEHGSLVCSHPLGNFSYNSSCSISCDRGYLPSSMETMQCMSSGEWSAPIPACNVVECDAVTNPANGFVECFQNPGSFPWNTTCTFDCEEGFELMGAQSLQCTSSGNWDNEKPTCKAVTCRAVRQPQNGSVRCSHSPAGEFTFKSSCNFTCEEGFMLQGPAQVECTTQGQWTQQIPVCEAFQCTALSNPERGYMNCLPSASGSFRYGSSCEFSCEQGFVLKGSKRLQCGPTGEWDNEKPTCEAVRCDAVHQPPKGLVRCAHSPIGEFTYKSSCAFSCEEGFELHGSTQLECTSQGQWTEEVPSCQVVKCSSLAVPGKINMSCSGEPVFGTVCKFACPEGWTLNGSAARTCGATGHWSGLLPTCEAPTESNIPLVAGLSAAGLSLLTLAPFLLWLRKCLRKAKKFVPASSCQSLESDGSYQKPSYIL

CCN(CC)c1ccc2c(C)cc(=O)oc2c1
not listed: [8] | [9]
inactive: all other assays above

OCC(F)(F)C(F)(F)C(F)(F)C(F)F
not listed: [1]
inactive: all other assays above

O=C(O)C(F)(F)C(F)(F)F
not listed: [1]
inactive: all other assays above

O=C(O)C(F)(F)C(F)(F)C(F)(F)C(F)(F)C(F)(F)C(F)(F)C(F)(F)C(F)(F)C(F)(F)C(F)F
active: [2] 30 µM and 11.4 µM | [3] 16.2 µM and 12.5 µM | [4] 47.5 µM and 54.1 µM | CD40, CD40 (gene 958) 24.9 µM and 41.6 µM | [5] 58.3 µM | [6] 55 µM | [7] 41.1 µM and 44.3 µM
inactive: [5] | [6]

CCCCNc1ccccc1
not listed: [9]
inactive: all other assays above

O=C(Cl)C(F)(F)C(F)(F)C(F)(F)C(F)(F)C(F)(F)C(F)(F)C(F)(F)C(F)(F)F
active: [2] 54.5 µM and 53.2 µM | [3] 43.6 µM and 47.6 µM and 54.8 µM | CD40, CD40 (gene 958) 20.1 µM and 48.8 µM | [5] 50.4 µM | [6] 51.2 µM | [8] 44.7 µM and 42.3 µM | [7] 45.7 µM and 47.4 µM and 54.8 µM
inactive: [2] | [4] | CD40, CD40 (gene 958) | [5] | [6] | [8] | [9]

FC(F)(F)C(F)(F)C(F)(F)C(F)(F)C(F)(F)CCI
not listed: [1]
inactive: all other assays above

CCc1c(Br)c(Br)c(Br)c(Br)c1Br
not listed: [8]
inactive: all other assays above

FC(F)(F)C(F)(F)C(F)(F)C(F)(F)CCI
not listed: [1]
inactive: all other assays above

C#C[C@]1(O)CC[C@H]2[C@@H]3CCc4cc(OC)ccc4[C@H]3CC[C@@]21C
active: [1] 2.14 µM | [3] 7.71 µM | [4] 9.89 µM | CD40, CD40 (gene 958) 20 µM | [9] 31.1 µM | [7] 0.0185 µM
inactive: [2] | [5] | [6]

O[Si](c1ccccc1)(c1ccccc1)c1ccccc1
active: [1] 20 µM | [3] 6.74 µM | CD40, CD40 (gene 958) 24.4 µM | [8] 28.6 µM | [7] 28.9 µM
inactive: [2] | [4] | [5] | [6] | [9]

CC(CCl)OP(=O)(OC(C)CCl)OC(C)CCl (centres undefined)
not listed: [8] | [9]
inactive: all other assays above

CCO[Si](CCC(F)(F)C(F)(F)C(F)(F)C(F)(F)C(F)(F)C(F)(F)F)(OCC)OCC
inactive: [2] | [3] | [4] | CD40, CD40 (gene 958) | [5] | [6] | [7]
active: CD40, CD40 (gene 958) 1.4 µM

FC(F)(F)C(F)(F)C(F)(F)CI
inactive: [2] | [3] | [4] | CD40, CD40 (gene 958) | [5] | [6] | [8] | [7]
active: [6] 1.84 µM

N=C(N)C(F)(F)C(F)(F)C(F)(F)C(F)(F)C(F)(F)C(F)(F)C(F)(F)F
active: CD40, CD40 (gene 958) 41.5 µM | [6] 46.8 µM | [9] 38.2 µM | [7] 45.8 µM
inactive: [2] | [3] | [4] | CD40, CD40 (gene 958) | [5] | [6] | [9] | [7]

C=CC/C=C/C/C=C/C/C=C/C
not listed: [8] | [9]
inactive: all other assays above
